Measurements as given in the supplement of paper PMC6522484.
Structures can show the parent of a compound that is named as a salt. ± gives the standard deviation of the averaged measurements.

What follows are compounds tested on DLD1 (assay: TCF/Wnt firefly luciferase reporter signal relative to plate median (fraction of plate median); higher = higher Wnt reporter signal). Settings: 10 µM; treatment time 24 h; reporter: TCF4/Wnt.
In short: (§1)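 Colorectal cancer cell lines carrying stably transduced lentiviral TCF/Wnt firefly luciferase reporters (7TFP or TCF4/Wnt) were plated in 384-well plates and treated 24 h later with kinase inhibitor library compounds at a final 10 µM for 24 h. Firefly luciferase or CellTiterGlo luminescence was read on parallel plates with a Tecan F500 reader. Signals were normalised per well to the plate median in webcellHTS2 (additive, no log transformation), and values are the mean of two independent replicates.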

Structure (SMILES) | TCF/Wnt firefly luciferase reporter signal
Cc1cc(Nc2cc(CN3CCOCC3)c3nc(C)c(Cc4ccc(Cl)cc4F)n3n2)n[nH]1 | 1.17 ± 0.43
CC[C@H](CO)Nc1nc(NCc2ccccc2)c2ncn(C(C)C)c2n1 [Roscovitine (Seliciclib, CYC202)] | 1.46 ± 0.23
CO[C@H]1C[C@@H]2CC[C@@H](C)[C@@](O)(O2)C(=O)C(=O)N2CCCC[C@H]2C(=O)O[C@H]([C@H](C)C[C@@H]2CC[C@@H](OP(C)(C)=O)[C@H](OC)C2)CC(=O)[C@H](C)/C=C(\C)[C@@H](O)[C@@H](OC)C(=O)[C@H](C)C[C@H](C)/C=C/C=C/C=C/1C [Deforolimus (Ridaforolimus)] | 1.02 ± 0.24
O=C1NC(=O)[C@@H](c2cn3c4c(cccc24)CCC3)[C@@H]1c1c[nH]c2ccccc12 [ARQ 197 (Tivantinib)] | 0.788 ± 0.31
COc1cccc2cc(-c3nc([C@H]4CC[C@H](C(=O)O)CC4)n4ncnc(N)c34)[nH]c12 | 0.449 ± 0.098
CO[C@H]1C[C@@H]2CC[C@@H](C)[C@@](O)(O2)C(=O)C(=O)N2CCCC[C@H]2C(=O)O[C@H]([C@H](C)C[C@@H]2CC[C@@H](OC(=O)C(C)(CO)CO)[C@H](OC)C2)CC(=O)[C@H](C)/C=C(\C)[C@@H](O)[C@@H](OC)C(=O)[C@H](C)C[C@H](C)/C=C/C=C/C=C/1C [Temsirolimus (Torisel)] | 0.995 ± 0.078
CC(C)(O)CC(=O)NCCn1ccc2ncnc(Nc3ccc(Oc4cccc(C(F)(F)F)c4)c(Cl)c3)c21 | 1.07 ± 0.18
CCCS(=O)(=O)Nc1ccc(F)c(C(=O)c2c[nH]c3ncc(Cl)cc23)c1F | 0.746 ± 0.1
O=C(O)c1ccc2c(c1)nc(Nc1cccc(Cl)c1)c1ccncc12 [cx-4945 (Silmitasertib)] | 0.651 ± 0.2
COc1cc2c(Oc3ccc(NC(=O)C4(C(=O)Nc5ccc(F)cc5)CC4)cc3F)ccnc2cc1OCCCN1CCOCC1 | 0.568 ± 0.054
CN(C)CCOc1ccc(-c2nc(-c3ccncc3)c(-c3ccc4c(c3)CC/C4=N\O)[nH]2)cc1 | 1.28 ± 0.042
COc1cc2nccc(Oc3ccc(NC(=O)C4(C(=O)Nc5ccc(F)cc5)CC4)cc3)c2cc1OC [XL-184 free base (Cabozantinib)] | 0.846 ± 0.078
CN1CC[C@H](c2c(O)cc(O)c3c(=O)cc(-c4ccccc4Cl)oc23)[C@H](O)C1 [Flavopiridol hydrochloride] | 0.227 ± 0.069
S=C(NCc1ccc2c(c1)OCO2)N1CCN(c2ncnc3c2oc2ccccc23)CC1 [Amuvatinib (MP-470)] | 1.23 ± 0.057
Cn1cnc(N)c2ncnc1-2 [3-Methyladenine] | 1.12 ± 0.11
Clc1ccc(Nc2nnc(Cc3ccncc3)c3ccccc23)cc1 [Vatalanib dihydrochloride (PTK787)] | 0.965 ± 0.13
O=c1cc(-c2cccc3c2Sc2ccccc2S3)oc(N2CCOCC2)c1 | 1.18 ± 0.13
CN1CCN(CCOc2cc(OC3CCOCC3)c3c(Nc4c(Cl)ccc5c4OCO5)ncnc3c2)CC1 [Saracatinib (AZD0530)] | 0.879 ± 0.036
CNC(=O)Nc1ccc(-c2nc(N3CC4CCC(C3)O4)c3cnn(C4CCC5(CC4)OCCO5)c3n2)cc1 | 0.554 ± 0.12
CO[C@H]1C[C@@H]2CC[C@@H](C)[C@@](O)(O2)C(=O)C(=O)N2CCCC[C@H]2C(=O)O[C@H]([C@H](C)C[C@@H]2CC[C@@H](OCCO)[C@H](OC)C2)CC(=O)[C@H](C)/C=C(\C)[C@@H](O)[C@@H](OC)C(=O)[C@H](C)C[C@H](C)/C=C/C=C/C=C/1C [Everolimus (RAD001)] | 1.05 ± 0.14
N#C/C(=C\c1ccc(O)c(O)c1)C(=O)NCc1ccccc1 | 1.2 ± 0.13
Cc1cc(CN2CCN(c3c(Br)cnc4nc(-c5ccc(N6CCN(C)CC6)cc5)[nH]c34)CC2)no1 | 1.49 ± 0.18
COc1cc2ncnc(Nc3cccc(Cl)c3)c2cc1OC [AG-1478 (Tyrphostin AG-1478)] | 0.75 ± 0.1
Cc1c(NC(=O)OC[C@@H]2COCCN2)cn2ncnc(Nc3ccc4c(cnn4Cc4cccc(F)c4)c3)c12 | 1.32 ± 0.2
CCCS(=O)(=O)Nc1ccc(F)c(C(=O)c2c[nH]c3ncc(-c4ccc(Cl)cc4)cc23)c1F [Vemurafenib (PLX4032)] | 0.939 ± 0.015
COc1ccc(-c2cc3c(C)nc(N)nc3n([C@H]3CC[C@H](OCCO)CC3)c2=O)cn1 | 0.533 ± 0.056

What follows are compounds tested on HCT116 in the same assay as above. Settings: 10 µM; treatment time 24 h; reporter: TCF4/Wnt.
In short: as §1

Structure (SMILES) | TCF/Wnt firefly luciferase reporter signal
OCCn1cc(-c2ccc3c(c2)CC/C3=N\O)c(-c2ccncc2)n1 | 1.62 ± 0.45
Cn1cc(-c2ccc3ncc(Cc4ccc5ncccc5c4)n3n2)cn1 | 0.991 ± 0.61
CNC(=O)c1cccc(-c2ccc3c(N4CCOC[C@@H]4C)nc(N4CCOC[C@@H]4C)nc3n2)c1 | 0.549 ± 0.09
CC(C)(C)Cn1c(N)nc2ccc(-c3[nH]c(C(C)(C)C)nc3-c3ccc(F)cc3)nc21 | 1.45 ± 0.38
C[C@]1(O)C[C@@H](c2nc(-c3ccc4ccc(-c5ccccc5)nc4c3)c3c(N)nccn32)C1 [Linsitinib (OSI-906)] | 1.29 ± 0.12
CCN(CC)CCNC(=O)c1c(C)[nH]c(/C=C2\C(=O)Nc3ccc(F)cc32)c1C [Sunitinib Malate (Sutent)] | 0.605 ± 0.33
COc1cc(Nc2ncc(F)c(Nc3ccc4c(n3)N(COP(=O)(O)O)C(=O)C(C)(C)O4)n2)cc(OC)c1OC | 2.02 ± 1.6
Cc1cc(C(C)Nc2ccccc2)c2nc(N3CCOCC3)cc(=O)n2c1 (stereo not drawn) | 1.15 ± 0.092
Cn1cc(-c2ccc3nnc(Sc4ccc5ncccc5c4)n3n2)cn1 | 1.41 ± 0.17
N#Cc1c(O)c2c(-c3ccc(-c4ccccc4O)cc3)csc2[nH]c1=O | 1.08 ± 0.064
C#Cc1cccc(Nc2ncnc3cc(OCCOC)c(OCCOC)cc23)c1 [Erlotinib HCl] | 0.729 ± 0.4
N#CC(=C(/N)Sc1ccccc1N)/C(C#N)=C(\N)Sc1ccccc1N | 0.95 ± 0.071
Nc1cccc(-c2cc3c(Oc4cccc(O)c4)ncnc3[nH]2)c1 | 1.28 ± 0.085
CCOc1cc2ncc(C#N)c(Nc3ccc(F)c(Cl)c3)c2cc1NC(=O)/C=C/CN(C)C [Pelitinib (EKB-569)] | 0.668 ± 0.071
Cc1cc(Nc2cc(CN3CCOCC3)c3nc(C)c(Cc4ccc(Cl)cc4F)n3n2)n[nH]1 | 0.826 ± 0.61
CC[C@H](CO)Nc1nc(NCc2ccccc2)c2ncn(C(C)C)c2n1 [Roscovitine (Seliciclib, CYC202)] | 1.34 ± 0.43
CO[C@H]1C[C@@H]2CC[C@@H](C)[C@@](O)(O2)C(=O)C(=O)N2CCCC[C@H]2C(=O)O[C@H]([C@H](C)C[C@@H]2CC[C@@H](OP(C)(C)=O)[C@H](OC)C2)CC(=O)[C@H](C)/C=C(\C)[C@@H](O)[C@@H](OC)C(=O)[C@H](C)C[C@H](C)/C=C/C=C/C=C/1C [Deforolimus (Ridaforolimus)] | 0.799 ± 0.43
O=C1NC(=O)[C@@H](c2cn3c4c(cccc24)CCC3)[C@@H]1c1c[nH]c2ccccc12 [ARQ 197 (Tivantinib)] | 0.241 ± 0.028
COc1cccc2cc(-c3nc([C@H]4CC[C@H](C(=O)O)CC4)n4ncnc(N)c34)[nH]c12 | 0.6105 ± 0.00071

Structure (SMILES) | TCF/Wnt firefly luciferase reporter signal
CO[C@H]1C[C@@H]2CC[C@@H](C)[C@@](O)(O2)C(=O)C(=O)N2CCCC[C@H]2C(=O)O[C@H]([C@H](C)C[C@@H]2CC[C@@H](OC(=O)C(C)(CO)CO)[C@H](OC)C2)CC(=O)[C@H](C)/C=C(\C)[C@@H](O)[C@@H](OC)C(=O)[C@H](C)C[C@H](C)/C=C/C=C/C=C/1C [Temsirolimus (Torisel)] | 1.165 ± 0.0071
CC(C)(O)CC(=O)NCCn1ccc2ncnc(Nc3ccc(Oc4cccc(C(F)(F)F)c4)c(Cl)c3)c21 | 0.902 ± 0.27
CCCS(=O)(=O)Nc1ccc(F)c(C(=O)c2c[nH]c3ncc(Cl)cc23)c1F | 1.05 ± 0.11
O=C(O)c1ccc2c(c1)nc(Nc1cccc(Cl)c1)c1ccncc12 [cx-4945 (Silmitasertib)] | 0.627 ± 0.36
COc1cc2c(Oc3ccc(NC(=O)C4(C(=O)Nc5ccc(F)cc5)CC4)cc3F)ccnc2cc1OCCCN1CCOCC1 | 1.2 ± 0.28
CN(C)CCOc1ccc(-c2nc(-c3ccncc3)c(-c3ccc4c(c3)CC/C4=N\O)[nH]2)cc1 | 1.19 ± 0.24
COc1cc2nccc(Oc3ccc(NC(=O)C4(C(=O)Nc5ccc(F)cc5)CC4)cc3)c2cc1OC [XL-184 free base (Cabozantinib)] | 1.05 ± 0.23
CN1CC[C@H](c2c(O)cc(O)c3c(=O)cc(-c4ccccc4Cl)oc23)[C@H](O)C1 [Flavopiridol hydrochloride] | 0.196 ± 0.047
S=C(NCc1ccc2c(c1)OCO2)N1CCN(c2ncnc3c2oc2ccccc23)CC1 [Amuvatinib (MP-470)] | 1.13 ± 0.29
Cn1cnc(N)c2ncnc1-2 [3-Methyladenine] | 1.03 ± 0.066
Clc1ccc(Nc2nnc(Cc3ccncc3)c3ccccc23)cc1 [Vatalanib dihydrochloride (PTK787)] | 0.899 ± 0.11
O=c1cc(-c2cccc3c2Sc2ccccc2S3)oc(N2CCOCC2)c1 | 1.6 ± 0.4
CN1CCN(CCOc2cc(OC3CCOCC3)c3c(Nc4c(Cl)ccc5c4OCO5)ncnc3c2)CC1 [Saracatinib (AZD0530)] | 0.799 ± 0.25
CNC(=O)Nc1ccc(-c2nc(N3CC4CCC(C3)O4)c3cnn(C4CCC5(CC4)OCCO5)c3n2)cc1 | 0.617 ± 0.14
CO[C@H]1C[C@@H]2CC[C@@H](C)[C@@](O)(O2)C(=O)C(=O)N2CCCC[C@H]2C(=O)O[C@H]([C@H](C)C[C@@H]2CC[C@@H](OCCO)[C@H](OC)C2)CC(=O)[C@H](C)/C=C(\C)[C@@H](O)[C@@H](OC)C(=O)[C@H](C)C[C@H](C)/C=C/C=C/C=C/1C [Everolimus (RAD001)] | 0.951 ± 0.15
N#C/C(=C\c1ccc(O)c(O)c1)C(=O)NCc1ccccc1 | 1.1 ± 0.021
Cc1cc(CN2CCN(c3c(Br)cnc4nc(-c5ccc(N6CCN(C)CC6)cc5)[nH]c34)CC2)no1 | 1.72 ± 0.46
COc1cc2ncnc(Nc3cccc(Cl)c3)c2cc1OC [AG-1478 (Tyrphostin AG-1478)] | 1.015 ± 0.0071
